Compound activity: PubChem BioAssay, Buhrlage Lab, Dana-Farber Cancer Institute and Novartis Institutes for BioMedical Research (Cambridge, Mass)
USP17 block = human USP17-like deubiquitinase inhibition; inhibition, % at 50 µM; purified USP17, Ub-rhodamine cleavage fluorescence, 3 h; 47,000 compounds, 6.5% hits
USP30 block = blocks human USP30 ubiquitin-rhodamine cleavage. Q70CQ3. purified USP30, Ub-rhodamine cleavage fluorescence. inhibition, % at 25 µM. 47,000 compounds, 5.3% hits
USP8 block = human USP8 deubiquitinase inhibition; P40818; purified USP8, Ub-rhodamine cleavage fluorescence, 30 min; inhibition, % at 20 µM; 47,000 compounds, 4.2% hits
Target sequence (P40818 whole entry, looked up): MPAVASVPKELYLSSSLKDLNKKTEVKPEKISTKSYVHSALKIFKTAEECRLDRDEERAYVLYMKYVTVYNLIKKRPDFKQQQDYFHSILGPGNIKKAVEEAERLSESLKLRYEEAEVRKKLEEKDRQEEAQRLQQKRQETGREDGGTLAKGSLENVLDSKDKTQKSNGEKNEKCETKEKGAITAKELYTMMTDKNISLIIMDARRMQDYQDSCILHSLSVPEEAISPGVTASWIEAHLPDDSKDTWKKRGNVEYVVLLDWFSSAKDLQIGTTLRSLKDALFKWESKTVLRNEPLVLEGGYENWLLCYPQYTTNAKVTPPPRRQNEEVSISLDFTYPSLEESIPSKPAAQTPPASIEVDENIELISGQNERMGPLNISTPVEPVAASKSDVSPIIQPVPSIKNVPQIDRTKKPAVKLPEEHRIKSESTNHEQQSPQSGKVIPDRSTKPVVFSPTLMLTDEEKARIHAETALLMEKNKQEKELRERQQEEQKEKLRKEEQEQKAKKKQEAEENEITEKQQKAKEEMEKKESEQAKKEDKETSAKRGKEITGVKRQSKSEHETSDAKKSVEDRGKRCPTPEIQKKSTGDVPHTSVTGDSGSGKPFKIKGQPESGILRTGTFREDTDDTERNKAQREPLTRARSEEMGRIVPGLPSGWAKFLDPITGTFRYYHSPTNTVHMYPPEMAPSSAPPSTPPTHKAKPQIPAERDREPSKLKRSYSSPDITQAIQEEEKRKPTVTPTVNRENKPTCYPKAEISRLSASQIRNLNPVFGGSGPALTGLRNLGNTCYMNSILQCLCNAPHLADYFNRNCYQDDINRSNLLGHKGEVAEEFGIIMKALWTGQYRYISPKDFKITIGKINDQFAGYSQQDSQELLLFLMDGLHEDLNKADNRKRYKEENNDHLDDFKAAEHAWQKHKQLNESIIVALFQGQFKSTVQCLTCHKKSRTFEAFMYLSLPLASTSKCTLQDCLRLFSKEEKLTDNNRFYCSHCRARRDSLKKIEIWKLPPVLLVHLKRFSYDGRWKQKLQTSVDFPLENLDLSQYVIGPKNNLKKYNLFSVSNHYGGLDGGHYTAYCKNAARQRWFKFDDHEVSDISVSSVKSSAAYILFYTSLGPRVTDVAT
Each line names hits and unclear results; the compound was inactive in the other large screens. Rows were chosen to be rich in hits. Some 12% of all compounds tested hit in one or more screens of this group. No stated cut-off is given here; in the data, active means inhibition above about 30%; inactive means the rest.

COc1cc(OC)cc(-c2nc(-c3cn(-c4cccc(F)c4)nn3)no2)c1	USP30 block 65, USP8 block 62
CCn1c(CNc2ccc(C)cc2)nnc1SCC(=O)Nc1ccc(C(=O)OC)cc1	none
CCOC(=O)c1cc(NC(=O)c2cccnc2)ccc1N1CCOCC1	none
COc1ccc(NC(=O)C2CC(=O)Nc3c(-c4ccc(Cl)cc4)cnn32)c(OC)c1 (stereo unspecified)	USP17 block 60.2
Cc1cc(CN2CCCC(Cc3nccnc3N)C2)no1 (stereo unspecified)	none
CCCCC(=O)N1CCCC1c1nnc(C(=O)Nc2ccc(C)cc2)s1 (stereo unspecified)	none
Cc1ccc2nc(CNC(=O)c3ccccc3-c3nc(-c4ccc(F)cc4)no3)[nH]c2c1	USP17 block 77.6
COc1ccccc1CC(=O)N(C)C(c1ccccc1)c1ccccc1	USP30 block 52
N#Cc1c(-c2ccco2)cc(-c2ccccc2)n2c1nc1ccccc12	none
O=C(c1csc(-c2ccc(N3CCCC3)nc2)n1)N1CCCCC1	none
O=S(=O)(NC(c1ccccc1)c1ccccc1)c1ccc(-n2cnnn2)cc1	USP17 block 44, USP30 block 49
CCN1CCN(c2ccc(NC(=O)c3cc(C)ccc3C)cn2)C1=O	none
C[C@H]1[C@@H](O)O[C@@H]2O[C@]3(C)CC[C@H]4[C@H](C)CC[C@@H]1[C@@]24OO3	none
NC(=O)CN1CCCn2c(nc3ccccc32)C1Cc1ccccc1 (stereo unspecified)	none
Cc1oc(CNS(=O)(=O)c2cc(Cl)ccc2Cl)nc1C(=O)N1CCC(C)CC1	none
O=C(NCc1ccc2c(c1)OCO2)c1cc2occc2c(Nc2ccc(F)cc2)n1	none
COc1ccccc1-c1nc(Cn2c(=O)c3cnc(C)nc3n(C)c2=O)c(C)o1	none
Brc1ccc2nc(Nc3cccc4ccccc34)nc(-c3ccccc3)c2c1	none
COc1cc(C(=O)Nc2ccc(-c3csc(C)n3)cc2)cc(OC)c1OC	none
COc1ccc(C)cc1NC(=O)c1cc(-c2ccc(Cl)cc2)nc2ccccc12	none
CCc1ccc(NC(=O)C(C)Nc2ccccc2NCCc2ccccc2)cc1 (stereo unspecified)	USP8 block 64
Cc1ccc(CNC(=O)N2CCC(c3nc(C(=O)N(C)C)c(C)o3)CC2)cc1	USP30 block 31.0
COc1ccc(C(=O)Nc2cccc(C(=O)OCC(=O)c3ccc(Br)cc3)c2)cc1OC	USP17 block 34
COc1ccccc1-c1cnn2c1NC(=O)CC2C(=O)Nc1ccc(C)cc1C (stereo unspecified)	none
CC(CNC(=O)c1cc(OCc2ccccc2)nc2ccccc12)c1ccccc1 (stereo unspecified)	none
O=C1CC(c2ccc(Cl)cc2)c2c(nc(-c3ccccc3)[nH]c2=O)N1 (stereo unspecified)	USP8 block 61
Cc1noc(-c2cc(=O)n(CC(=O)Nc3ccccc3Cl)c3ccccc23)n1	none
COc1ccc(C(=O)N2CCCC(c3ccc4cn[nH]c4n3)C2)cc1F (stereo unspecified)	none
NS(=O)(=O)c1cc(C(=O)NCC2(c3ccccc3)CCC2)ccc1Cl	none
O=c1[nH]c2cc3c(cc2cc1CNCc1ccc2c(c1)OCO2)OCCO3	none
COCCn1cc(NC(=O)Nc2ccccc2Cl)c2ccccc21	none
Cc1ccc(N2CCCS2(=O)=O)cc1NC(=O)COc1ccccc1C	none
CCOC(=O)C1=C(CS(=O)(=O)c2ccc(Cl)cc2)NC(=O)NC1c1ccc(C(C)C)cc1 (stereo unspecified)	none
CSc1nc(SCC(N)=O)c2c3c(sc2n1)COC(C)(C)C3	USP17 block 61.1, USP30 block 44.4
CCc1ccc(NC(=O)Cn2c(C)cc(=O)n3nc(C(F)(F)F)nc23)cc1	none
O=C(Nc1ccccc1)Nc1ccc(F)c(-c2nnc(-c3ccccc3)o2)c1	none
COc1nn(C)cc1C(=O)N1CCC(C(=O)Nc2ccc(Br)cc2F)CC1	none
CCN1CCN(C(=O)C2CCN(Cc3ccccc3O)CC2)CC1	none
Cc1cnc(NC(=O)c2ccccc2-c2ccc(C(F)(F)F)cc2)s1	none
Cc1nn(-c2ccccc2)c2[nH]c(=O)c(CNC(C)c3cccs3)cc12 (stereo unspecified)	USP8 block 30.3
Cn1cnnc1-c1cccc(NC(=O)Nc2cccc3ccccc23)c1	USP17 block 42, USP8 block 70
Cc1c(NC(=O)c2cccc3c2SCCC3=O)cccc1[N+](=O)[O-]	none (no result: USP30 block)
O=C(CC(NCc1ccco1)C(=O)O)Nc1ccccc1Cl (stereo unspecified)	none
O=C(NCc1ccco1)c1ccc(Cn2c(=O)c3sccc3n(Cc3cc(=O)n4ccccc4n3)c2=O)cc1	USP17 block 70, USP30 block 40, USP8 block 68
CCOC(=O)c1ccccc1NC(=O)CCc1nnc2ccc(N3CCC(C)CC3)nn12	none
O=C(CC1C(=O)Nc2nc(-c3ccccc3)nn21)Nc1cccc2ccccc12 (stereo unspecified)	USP17 block 84, USP8 block 41
Cc1ccc(NC(=O)c2c(O)c3cnn(C)c3[nH]c2=O)cc1C	USP8 block 85
